# From PMC4336329 (PLoS ONE, 2015)
# Out of some 310,000 compounds screened, about 2,200 (0.71%) showed an effect of 50% or more. Effects have a minus sign here. For the sample, strong results were picked, then their nearest neighbours and some compounds at random.
# Target: human ether-à-go-go-related gene (hERG) potassium channel (human, UniProt Q12809)
# Experiment: primary screen, population patch clamp on CHO cells stably expressing hERG; higher = less effect of the substance
# human ether-à-go-go-related gene (hERG) potassium channel, sequence (Q12809 whole entry, looked up): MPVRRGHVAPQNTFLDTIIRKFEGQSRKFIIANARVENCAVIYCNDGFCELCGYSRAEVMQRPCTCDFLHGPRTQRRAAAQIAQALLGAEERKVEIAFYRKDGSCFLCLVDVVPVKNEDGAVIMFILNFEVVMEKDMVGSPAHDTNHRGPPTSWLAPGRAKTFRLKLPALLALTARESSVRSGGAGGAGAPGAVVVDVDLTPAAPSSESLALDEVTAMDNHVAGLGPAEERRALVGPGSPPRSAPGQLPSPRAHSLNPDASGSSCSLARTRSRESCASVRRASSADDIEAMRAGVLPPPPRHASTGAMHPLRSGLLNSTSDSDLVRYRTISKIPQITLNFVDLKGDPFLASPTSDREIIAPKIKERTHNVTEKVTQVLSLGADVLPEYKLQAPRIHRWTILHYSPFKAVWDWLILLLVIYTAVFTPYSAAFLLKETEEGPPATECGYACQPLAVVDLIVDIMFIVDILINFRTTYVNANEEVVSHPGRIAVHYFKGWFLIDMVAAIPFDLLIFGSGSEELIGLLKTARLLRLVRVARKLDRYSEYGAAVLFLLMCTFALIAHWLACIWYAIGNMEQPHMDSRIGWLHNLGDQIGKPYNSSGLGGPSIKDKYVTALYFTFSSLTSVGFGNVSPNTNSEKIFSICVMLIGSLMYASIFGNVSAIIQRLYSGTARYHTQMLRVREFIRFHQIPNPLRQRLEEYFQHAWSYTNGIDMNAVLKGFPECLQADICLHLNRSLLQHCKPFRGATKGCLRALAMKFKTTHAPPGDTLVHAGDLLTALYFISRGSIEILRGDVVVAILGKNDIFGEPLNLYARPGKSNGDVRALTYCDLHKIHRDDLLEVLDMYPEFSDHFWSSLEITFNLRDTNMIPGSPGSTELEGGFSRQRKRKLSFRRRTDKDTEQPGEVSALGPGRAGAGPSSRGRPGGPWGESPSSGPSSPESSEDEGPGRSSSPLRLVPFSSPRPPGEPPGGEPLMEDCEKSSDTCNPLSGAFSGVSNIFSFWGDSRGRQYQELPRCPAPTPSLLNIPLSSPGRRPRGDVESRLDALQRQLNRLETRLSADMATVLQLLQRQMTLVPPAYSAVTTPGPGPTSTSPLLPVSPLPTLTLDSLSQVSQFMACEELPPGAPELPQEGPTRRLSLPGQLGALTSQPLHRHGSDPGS
row,SMILES,"hERG current change (%, negative = inhibition) at 1uM [%]"
1,CCOC(=O)CSc1nc2sc(C(=O)O)c(C)c2c(=O)[nH]1,9.03
2,CC(C)(C)NCc1cc2ccccc2[nH]c1=O,8.1
3,CCN(CC)C(=O)c1ccc(NC(=O)c2ccc(-n3cncn3)c([N+](=O)[O-])c2)cc1,4.18
4,CCOC(=O)C1CCN(C(=O)Cn2cc(C(=O)C3CC3)c3ccccc32)CC1,13.4
5,O=C(Nc1ccccc1N1CCN(C(=O)c2ccc(Cl)cc2)CC1)c1ccc(Br)cc1,-4.26
6,CSc1oc(-c2cccs2)nc1S(=O)(=O)c1ccccc1,4.25
7,CCOC(=O)C1CCCN(Cc2nc(N)nc(Nc3ccccc3)n2)C1 (stereo not drawn),-18.6
8,O=c1cc(CN2CCN(C/C=C/c3ccccc3)CC2)c2cc(O)c(-c3ccccc3)cc2o1,12.8
9,CCOCCCn1c(=N)c(C(N)=S)cc2c(=O)n3cccc(C)c3nc21,-85.5
10,CN1CCN(CCCN(Cc2ccco2)C(=S)Nc2ccc(Cl)cc2)CC1,-53.8
11,N=c1c(C(=O)NC2CCCC2)cc2c(=O)n3ccccc3nc2n1CCN1CCOCC1,-94.2
12,COc1ccc(C(=O)N(C)C2CCCN(Cc3ccccc3F)C2)cc1OC (stereo not drawn),10.2
13,CCOC(=O)C1(C)Oc2ccc(S(=O)(=O)CC)cc2NC1=O (stereo not drawn),16.3
14,CCN1C2=NCCCN2c2ccccc21.Cl,2.9
15,COc1ccccc1N1CCN(C(=O)CCCN2C(=O)c3cccc4cccc(c34)C2=O)CC1.Cl,-89.5
16,O=C(Nc1ccc(F)cc1)N(Cc1cccs1)Cc1cc2cc3c(cc2[nH]c1=O)OCO3,16.6
17,CC(C)CCn1c(SCCN2CCOCC2)nc2c1c(=O)[nH]c(=O)n2C,1.89
18,Cc1ccccc1C(=O)Nc1ccnc(-c2ccncc2)n1,14.1
19,Cc1nc(S(=O)(=O)c2ccc(Cl)cc2)nc2c1CCC2,0.296
20,Cl.N=c1n(CCN2CCCCC2)c2ccccc2n1CC(O)c1ccc(Cl)c(Cl)c1 (stereo not drawn),-70.4

row,SMILES,"hERG current change (%, negative = inhibition) at 1uM [%]"
1,CCOC(=O)c1sc2nc(C)nc(NCc3ccc(F)cc3)c2c1C,17.8
2,O=C(CN1C(=O)CCSc2ccccc21)Nc1ccc2c(c1)OCO2,-4.53
3,CCN(CC(=O)Nc1ccc(OC(F)F)cc1)C1CCCCC1,-61.6
4,CCOc1ccccc1CN1CCN(Cc2ccon2)CC1CCO (stereo not drawn),-7.08
5,CC[C@]12CCCN3CCc4c(n(c5ccccc45)C(=O)C1)[C@@H]32,-70.5
6,OCCC1CN(CCCn2cccn2)CCN1Cc1ccccc1 (stereo not drawn),8.59
7,C/C(=N/NC(=O)c1ccc2c(c1)OCO2)c1cccc(NC(=O)C(C)(C)C)c1,9.89
8,O=C(C[n+]1ccc(C(=O)N/N=C/c2ccc(Br)cc2)cc1)c1ccccc1.[Br-],-32.5
9,CCOC(=O)CCc1c(C)nc2cc(-c3ccc(F)cc3)[nH]n2c1=O,8.2
10,CCCCN(C)C(=O)c1nc2ccccn2c1CN1CCN(c2ncccn2)CC1,6.17
11,COc1ccc(C(=O)NCCN2CCN(C(=O)c3ccc(OC)c(OC)c3)CC2)cc1OC,13.2
12,COc1ccc(C(=O)NC2CC3CCCC(C2)N3Cc2ccccc2)cc1 (stereo not drawn),-15.7
13,CC(=O)c1ccc2c(c1)OCCOCCOCCOCCO2,-3.2
14,CCCc1cc(C(=O)Nc2cc(Br)ccc2O)no1,18.4
15,Cc1ccc(CN2CCN(Cc3ccc(-n4cccn4)cc3)CC2CCO)cc1 (stereo not drawn),-65.5
16,COc1ccc(C(=O)Oc2ccc(F)cc2C(=O)/C=C/c2ccc(OC)c(OC)c2)cc1,0.79
17,CC1CCCC(N2CCN(C(=O)c3cccc(F)c3)CC2)C1.O=C(O)C(=O)O (stereo not drawn),8.59
18,CCOc1ccccc1NC(=O)C(NCC1CCCCC1)c1ccccc1 (stereo not drawn),8.03
19,N#Cc1cccc(S(=O)(=O)N2CCN(c3ccnc4cc(Cl)ccc34)CC2)c1,-57.2
20,COc1cccc(CNC(=O)CCC2CCCN(Cc3ccc(OC(F)F)cc3)C2)c1 (stereo not drawn),-80.1

row,SMILES,"hERG current change (%, negative = inhibition) at 1uM [%]"
1,CCn1cc(C2=NC(C)CO2)c2ccccc21 (stereo not drawn),-0.637
2,COc1ccc(-n2cnnc2SCC(=O)Nc2nc(C)c(Cl)cc2Cl)cc1,-8.71
3,NC(=O)c1ccc(NC(=O)c2cccc(Oc3ccccc3)c2)cc1,12.5
4,CCCn1c(SCC(=O)Nc2cccc(C(=O)OC)c2)nnc1-c1cccnc1,-22.5
5,CCOc1ccc(S(=O)(=O)NCC(c2ccc3c(c2)OCO3)N2CCN(C)CC2)cc1 (stereo not drawn),-3.34
6,O=C(Nc1ccccc1N1CCN(C(=O)c2ccccc2)CC1)c1ccc(Cl)cc1,-7.21
7,N#Cc1ccc(CN2CCN(C(=O)c3cccc(S(=O)(=O)N4CCCCCC4)c3)CC2)cc1,-51.3
8,CCOC(=O)c1ccc(NC(=S)N(CCN2CCCCCC2)Cc2ccco2)cc1,-87.2
9,N/C(=N\OC(=O)CC1CCCCC1)c1ccncc1,12.3
10,O=C(Cc1ccccc1)NC1CCN(C(=O)NCc2ccccc2)CC1,-8.61
11,O=C(N/N=C/c1ccc(Cl)s1)C(O)c1ccccc1 (stereo not drawn),16.4
12,O=c1c2ccccc2nc(-c2ccccc2)n1-c1nccs1,11.6
13,Cc1ccc(OCCNC(=O)c2ccc(NC(=O)CC3SC(N4CCCC4)=NC3=O)cc2)cc1 (stereo not drawn),-6.94
14,Cn1c(=O)c(C(=O)CN2CCCCC2)c(N)n(Cc2ccccc2)c1=O,6.17
15,Cc1ccc(-n2c(C)nnc2SCC(=O)N2CCc3ccccc3C2)cc1,-19.6
16,Cc1nn(CC(=O)Nc2ccc(N3CCOCC3)cc2)c(C)c1Cl,19.7
17,Br.O=[N+]([O-])c1ccc(CSC2=NCCN2)cc1,8.87
18,CC(=O)Nc1cccc(NC(=O)CSc2nnc3ccc(-c4cccnc4)nn23)c1,13.1
19,COc1cccc(CN2CCC(N(CCc3ccccc3)Cc3ccccc3)CC2)c1OC.O=C(O)C(=O)O,0.877
20,CC(C)(C)c1ccc(C(=O)O/N=C(\N)c2ccccn2)cc1,13.9
